This passage reports binding signal results from paper PMC10726135, “HNF4α isoforms regulate the circadian balance between carbohydrate and lipid metabolism in the liver”.

In all, about 18,000 sequences were measured (“log2 normalized intensity”: median about 0.39, highest 2% from about 6.6 on). What follows is part of a selection rich in the highest values, with near analogues and random picks from the rest.

The experiment addresses T1, HNF4alpha2 (COS-7 nuclear extract) (Homo sapiens, UniProt P41235 1-474).
T1 sequence: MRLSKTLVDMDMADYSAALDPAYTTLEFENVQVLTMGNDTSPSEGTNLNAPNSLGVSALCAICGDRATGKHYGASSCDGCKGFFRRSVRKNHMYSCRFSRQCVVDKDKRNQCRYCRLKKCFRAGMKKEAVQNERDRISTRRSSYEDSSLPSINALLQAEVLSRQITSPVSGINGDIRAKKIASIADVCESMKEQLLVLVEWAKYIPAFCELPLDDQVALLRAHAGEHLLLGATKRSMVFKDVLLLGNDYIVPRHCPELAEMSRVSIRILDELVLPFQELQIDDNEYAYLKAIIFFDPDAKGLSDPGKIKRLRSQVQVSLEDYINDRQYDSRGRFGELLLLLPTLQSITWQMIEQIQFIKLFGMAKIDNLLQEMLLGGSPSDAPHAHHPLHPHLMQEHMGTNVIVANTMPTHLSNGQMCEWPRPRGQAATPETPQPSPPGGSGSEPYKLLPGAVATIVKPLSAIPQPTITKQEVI
The experiment can be described thus: protein-binding microarray; COS-7 nuclear extract on double-stranded Agilent 4x180k PBM; binding buffer, salt, pH and temperature not given in the material; high values mean tight binding. To be noted: chain copies: 2; label: 3' end of strand 1 on the slide; dsDNA, one strand shown. A digest of the protocol:
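Nuclear extracts from COS-7 cells expressing a transiently transfected human HNF4α isoform were put on a custom Agilent SurePrint G3 4x180k array carrying ~44,000 double-stranded ~60-nt test sequences in quadruplicate. Imaging used an Agilent G2565CA scanner at 2-µm resolution. Binding signal is the background-corrected, normalized gProcessedSignal from Agilent software.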
Take “TGAATTCTGCAGCAGATGGCCAGCCTTTGGGCCTAGGGAGATTAGAGTATCGGTCGA”: the binding signal was -0.936 log2 normalized intensity.

Turning to “CACTTCTGAAAAAAATATTGAACAAAGATTGCCTAGGGAGATTAGAGTATCGGTCGA”, the binding signal is -0.491 log2 normalized intensity.

Consider “GGAGGACTTTGGAATGGCAGTGCTTGTCCAGCCTAGGGAGATTAGAGTATCGGTCGA”, for which the binding signal was 1.83 log2 normalized intensity.

For “ATAGGAGGATTTTATTCAGGTGGCCACTGGGCCTAGGGAGATTAGAGTATCGGTCGA”, the binding signal stood at 1.03 log2 normalized intensity.

As for “AATGTTTGTAGGGACTTTGACCCCTAAAACGCCTAGGGAGATTAGAGTATCGGTCGA”, the binding signal is 8.73 log2 normalized intensity.

Regarding “CAGCAGACTCAGAAAAATATGTGGACTTCAGCCTAGGGAGATTAGAGTATCGGTCGA”, the binding signal was 2.49 log2 normalized intensity.

For the sequence “AAGCTTCACAAAGGGCTGAGGTTAAAGTCCGCCTAGGGAGATTAGAGTATCGGTCGA”, the binding signal came to 6.22 log2 normalized intensity.

With “CCCCCAGTGGAATGTGCCCTTTGACCTCTCGCCTAGGGAGATTAGAGTATCGGTCGA”, the binding signal stood at 9.72 log2 normalized intensity.

As to “TTGACCTTCGAACCCTTGCCATTTACATCAGCCTAGGGAGATTAGAGTATCGGTCGA”, the binding signal turned out to be 5.38 log2 normalized intensity.

Take “TCATTTCAGCCTTAACTCAAAAGGCCAAAGGCCTAGGGAGATTAGAGTATCGGTCGA”: the binding signal turned out to be -0.978 log2 normalized intensity.

Regarding “GAGGAGAGAGTAAATAATTGATGAAACAGGGCCTAGGGAGATTAGAGTATCGGTCGA”, the binding signal was -0.991 log2 normalized intensity.

On to “CTTTTTGACCTTGCAGTGGCAAGGCAAAAGGCCTAGGGAGATTAGAGTATCGGTCGA”, for which the binding signal was determined as 1.56 log2 normalized intensity.

Take “AGCCCCAACCCACTGTTGCCCCTTCCAAAGGCCTAGGGAGATTAGAGTATCGGTCGA”: the binding signal is 4.68 log2 normalized intensity.

Regarding “TACTCATGTGGTCCTAAGACTAACCTTTGAGCCTAGGGAGATTAGAGTATCGGTCGA”, the binding signal stood at 6.33 log2 normalized intensity.

As for “TAGACCAGCCAATTCTACTGGAAGTAGGTAGCCTAGGGAGATTAGAGTATCGGTCGA”, the binding signal turned out to be 0.854 log2 normalized intensity.

Consider “GCTGGAACTCCTCCGGTCAAGATCAAGTGGGCCTAGGGAGATTAGAGTATCGGTCGA”, for which the binding signal is 0.207 log2 normalized intensity.

For “ACGTTCACGTCTCAAGCTTCAGGAGTCCACGCCTAGGGAGATTAGAGTATCGGTCGA”, the binding signal came out at 2.07 log2 normalized intensity.

For the sequence “GGACTTTGAACCTTGGGTCTGTAATCTCACGCCTAGGGAGATTAGAGTATCGGTCGA”, the binding signal was 7.11 log2 normalized intensity.

“CCCCCCACCCCACACACACACAGCATTCCAGCCTAGGGAGATTAGAGTATCGGTCGA”: the binding signal came to 5.05 log2 normalized intensity.

As for “TCGAATGGTATGCTAGAGTACTTGGACTTTGCCTAGGGAGATTAGAGTATCGGTCGA”, the binding signal was 6.9 log2 normalized intensity.

In the case of “CACAGCTCGACCTTTGACCTTCGGCTTCCCGCCTAGGGAGATTAGAGTATCGGTCGA”, the binding signal came out at 8.84 log2 normalized intensity.

Regarding “TCTTCAGGCTGGGGCCCCATCGACCTTTGCGCCTAGGGAGATTAGAGTATCGGTCGA”, the binding signal was 6.79 log2 normalized intensity.

“TATGCCCCCCCACCCCACACACACACAGCAGCCTAGGGAGATTAGAGTATCGGTCGA”: the binding signal is 6.17 log2 normalized intensity.

On to “AAGGTCAGCAAGCCTGGAGTTCTGATGTTCGCCTAGGGAGATTAGAGTATCGGTCGA”, for which the binding signal was 0.534 log2 normalized intensity.

Regarding “CTGGTCGACCTCCCCGTCACCCTCCCCGCCGCCTAGGGAGATTAGAGTATCGGTCGA”, the binding signal was 6 log2 normalized intensity.

For “ATTCCAAGAAGAGCCAATAGTACACATCAAGCCTAGGGAGATTAGAGTATCGGTCGA”, the binding signal turned out to be -0.572 log2 normalized intensity.

As to “TCAGTTTCATTGCACTTTGCCCTCTCTTCAGCCTAGGGAGATTAGAGTATCGGTCGA”, the binding signal stood at 6.57 log2 normalized intensity.

Consider “GAACAGCAAGACTTTGGCCCTGCAGACTTTGCCTAGGGAGATTAGAGTATCGGTCGA”, for which the binding signal came out at 2.09 log2 normalized intensity.

In the case of “GGGCCCTGACCTCAAGTGACCTTTGACCTCGCCTAGGGAGATTAGAGTATCGGTCGA”, the binding signal amounted to 12.1 log2 normalized intensity.

For the sequence “AATCAACCTTTGATCGTTTGCATGCAGGGCGCCTAGGGAGATTAGAGTATCGGTCGA”, the binding signal was determined as 3.25 log2 normalized intensity.

In the case of “GCAGAGGCTGCAGAGGTTTCGCAAGGACGTGCCTAGGGAGATTAGAGTATCGGTCGA”, the binding signal was determined as -0.792 log2 normalized intensity.

Take “CTTGGGGTCAAAGTACATCCCCTAAAACATGCCTAGGGAGATTAGAGTATCGGTCGA”: the binding signal came to 5.71 log2 normalized intensity.

As for “AAGAAAAGCCTTGTGGCAGTGAGAACAGGTGCCTAGGGAGATTAGAGTATCGGTCGA”, the binding signal came to 0.143 log2 normalized intensity.

Take “CTCTTCAGAATGGCCTGCCCATCCCCCCAAGCCTAGGGAGATTAGAGTATCGGTCGA”: the binding signal was determined as 5.18 log2 normalized intensity.

Consider “CTGCCAAAGTTCAGCCTTGGGGCCATTCCAGCCTAGGGAGATTAGAGTATCGGTCGA”, for which the binding signal came to 0.325 log2 normalized intensity.

Take “TCATCCGCATCTGAAGATAAGAGAAGTTGCGCCTAGGGAGATTAGAGTATCGGTCGA”: the binding signal came out at -0.83 log2 normalized intensity.

In the case of “GATTGGACTTTGGCCTGTGAATCCACATTCGCCTAGGGAGATTAGAGTATCGGTCGA”, the binding signal came out at 5.98 log2 normalized intensity.

In the case of “GTTATGAGTCTGTTGTCTAACATTTTTGACGCCTAGGGAGATTAGAGTATCGGTCGA”, the binding signal is 0.629 log2 normalized intensity.

On to “ACAGGAGATCAGATGGGGTGAACTTTGGACGCCTAGGGAGATTAGAGTATCGGTCGA”, for which the binding signal amounted to 8.41 log2 normalized intensity.

On to “CATCTGAACTCTTCATGGACTCCTCTTATCGCCTAGGGAGATTAGAGTATCGGTCGA”, for which the binding signal was determined as 1.6 log2 normalized intensity.

For “AGATACAGGTCAGACCCTGGAATTCCAGAAGCCTAGGGAGATTAGAGTATCGGTCGA”, the binding signal was -0.969 log2 normalized intensity.

As to “TTTATGACCTTTGACTGCAGAAGATAAGAAGCCTAGGGAGATTAGAGTATCGGTCGA”, the binding signal came out at 3.94 log2 normalized intensity.

For “GGGTCATGGAGCTGGAGGGCAAAGGTCAGAGCCTAGGGAGATTAGAGTATCGGTCGA”, the binding signal came to 7.97 log2 normalized intensity.

For the sequence “ACCCACCCACACCTCCCCTTTGTTTAACTTGCCTAGGGAGATTAGAGTATCGGTCGA”, the binding signal is 2.8 log2 normalized intensity.

“AGTATATTGGCTTGGCTGTGTCCCTTGACCGCCTAGGGAGATTAGAGTATCGGTCGA”: the binding signal amounted to 3.04 log2 normalized intensity.

For “AGTCCAAAGGTCAGCCGGGGAAGGTGCAGGGCCTAGGGAGATTAGAGTATCGGTCGA”, the binding signal was 5 log2 normalized intensity.

“TCAGAGATCAAGATACAGGTCAGACCCTGGGCCTAGGGAGATTAGAGTATCGGTCGA”: the binding signal is 0.993 log2 normalized intensity.

Regarding “CAAATAAACCTTTGACCAATTGACCCTATCGCCTAGGGAGATTAGAGTATCGGTCGA”, the binding signal was 3.78 log2 normalized intensity.

For “TTCCAGAGCCTTCAAAGGAAAGCAGGTGTTGCCTAGGGAGATTAGAGTATCGGTCGA”, the binding signal stood at 0.55 log2 normalized intensity.

With “AGGAATTCTGATCTTTGACCTCTCCAGGGTGCCTAGGGAGATTAGAGTATCGGTCGA”, the binding signal was determined as 5.99 log2 normalized intensity.

As to “TACTGAAAATGACCTTTGTTCCCTGCACTTGCCTAGGGAGATTAGAGTATCGGTCGA”, the binding signal amounted to 7.15 log2 normalized intensity.

For the sequence “TCCTGCCTTGGAGAAGTGAACTTTGCCCTCGCCTAGGGAGATTAGAGTATCGGTCGA”, the binding signal stood at 10.2 log2 normalized intensity.

As to “CGCTCCCCTCCCCCACCCGCGGTCCGTCCCGCCTAGGGAGATTAGAGTATCGGTCGA”, the binding signal worked out at 5.86 log2 normalized intensity.

With “TGGCTAAGACAGGGGCTATTTCTGACCTTTGCCTAGGGAGATTAGAGTATCGGTCGA”, the binding signal was determined as 6.5 log2 normalized intensity.

As to “TTCCCTTGTTTACCTTGGTGTTTCTTTGATGCCTAGGGAGATTAGAGTATCGGTCGA”, the binding signal is 1.68 log2 normalized intensity.

Regarding “ACATCAGAAGTTGGACTTTGTACATTCCAAGCCTAGGGAGATTAGAGTATCGGTCGA”, the binding signal was determined as 7.69 log2 normalized intensity.

In the case of “GTATCTCTTCGCCTTGCTTATCTGGGAGGGGCCTAGGGAGATTAGAGTATCGGTCGA”, the binding signal was -0.214 log2 normalized intensity.

As to “CAGTTGACCTTTGAACACCACAAGTTTGAAGCCTAGGGAGATTAGAGTATCGGTCGA”, the binding signal is 6.31 log2 normalized intensity.

As for “AGCCTACCCACCCACACCTCCCCTTTGTTTGCCTAGGGAGATTAGAGTATCGGTCGA”, the binding signal was 3.59 log2 normalized intensity.

“AAGTGACCCTGGTCTTTGCCCTTTCCTAGAGCCTAGGGAGATTAGAGTATCGGTCGA”: the binding signal turned out to be 3.39 log2 normalized intensity.

For the sequence “CTTTGTATAAGCCGTGCAAAGTTCATCCCTGCCTAGGGAGATTAGAGTATCGGTCGA”, the binding signal worked out at 3.24 log2 normalized intensity.

On to “AGATTACTTCAAGGCTGGAGTTCACTCCCAGCCTAGGGAGATTAGAGTATCGGTCGA”, for which the binding signal worked out at -0.354 log2 normalized intensity.

Consider “TATCAGCTCTCCGTGGACTTTGCCCCCTACGCCTAGGGAGATTAGAGTATCGGTCGA”, for which the binding signal was 11.1 log2 normalized intensity.
